Screening data: PubChem BioAssay, National Center for Advancing Translational Sciences (NCATS)
SARS PLP yeast – blocks SARS-CoV papain-like protease in a yeast assay; AID 485353; S. cerevisiae expressing SARS-CoV PLpro, growth rescue; Potency, µM (top dose mostly 32.9 µM), without a hit: top-dose activity, positive = growth rescue, most hits filed as activators; 330,000 compounds, 0.19% hits; calls by dose curve; note: potency is the fitted concentration of half-maximal effect; 0% is about no effect; nearly all actives have a fitted effect of over 55% in size
Pf growth 48h – inhibits P. falciparum growth in the first generation, 48 h | P. falciparum luciferase growth in erythrocytes, 48 h | Potency, µM (top dose mostly 28.7 µM), for the others: at the top dose activity change, negative = inhibition, actives largely listed as inhibitors | 310,000 compounds, 5.9% hits | AID 504832; note: potency is the fitted concentration of half-maximal effect; % is set by controls: 0 for no effect and ±100 for the full control effect
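A one-generation exposure of luciferase-tagged malaria parasites in RPMI 1640/Albumax erythrocyte culture, 37 C and 5% CO2. Inhibition is inferred from decreased luminescence after adding detection reagent.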
Shiga inhibitor – Shiga toxin inhibition; Vero cells, Shiga toxin protein synthesis inhibition reporter; inhibition, % at 38.7 µM; 290,000 compounds, 9.2% hits; AID 2315; in the data active = inhibition mostly above about 28%, no sharp cut-off; inactive = mostly below about 43%; note: 0% is about no effect
Pf growth 96h – P. falciparum growth inhibition at 96 hour, primary screen for plastid delayed-death inhibitors; 320,000 compounds, 6.9% hits; Potency, µM (series often up to 28.7 µM), without a hit: top-dose activity change, negative = inhibition, hits mostly inhibitors; P. falciparum luciferase reporter growth, 96 h; note: potency is the fitted concentration of half-maximal effect; % is set by controls: 0 for no effect and ±100 for the full control effect
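Two parasite generations (96 h, 37 C, 5% CO2) of compound exposure in infected erythrocytes (0.05% parasitemia, 2% hematocrit). Luciferase-reporter P. falciparum; decreased luminescence indicates inhibited growth, aimed at apicoplast-acting delayed death.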
AMA1 RON2 block – disrupts binding of P. falciparum AMA1 to RON2; Potency, µM (top dose mostly 58.2 µM), for inactives: top-dose activity change, negative = inhibition, hits mostly inhibitors; 360,000 compounds, 0.2% hits; AlphaScreen AMA1-biotinylated RON2 peptide binding;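 note: potency is the fitted concentration of half-maximal effect; 0% = vehicle wells and -100% = peptide control; nearly all actives have a fitted effect of over 45% in size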
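AMA1 (3D7) with his tag at 25 nM final met compounds first, then biotinylated RON2 peptide at 25 nM; detection used donor plus acceptor beads, 10 µg/mL apiece, read by AlphaScreen after 30 min at room temperature.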
Cycloheximide cs – counter-screen hit for Shiga toxin inhibitors, cycloheximide; max response, %; 300,000 compounds, 12% hits; cell reporter, cycloheximide protein synthesis inhibition counterscreen; in the data active = max response mostly above about 13%, no sharp cut-off; inactive = mostly below about 14%; note: read at 38.3 µM for the half of the compounds with a filed dose; 0% is about no effect
An asterisk follows results filed as active; i = inactive; ? = inconclusive; nt = no result given; [ ] = dose if it differs, or a comment. A selection: hits, their analogues and other compounds. The true share with any hit is near 19%. Unless noted, calls come from the whole dose curve; as a rule, active = well fitted curve in the direction sought with a large enough effect; inconclusive = small, poorly fitted or top-dose-only effect, or another doubt; inactive = no such curve, though single readings can be large; an effect the other way counts as inactive or inconclusive.

SMILES	SARS PLP yeast	Pf growth 48h	Shiga inhibitor	Pf growth 96h	AMA1 RON2 block	Cycloheximide cs
Cc1ccc(NC(=O)CN(C)S(=O)(=O)c2cccs2)cc1F	-6.6%	82.4%	75.2*	44.3%	-0.4%	37.6*
CCOC(=O)c1ccccc1NC(=S)N1CC(C)CC(C)C1 (stereo not drawn)	-57.7%	2.94µM*	-3.3	?	-6.3%[2.32 µM]	-2.9
Fc1ccc(CNc2nc3ccccc3n3cnnc23)cc1	-1.8%	nt	-12.2	145.6%	-2.7%	-6.3
O=c1[nH]c2cc3c(cc2cc1CN(CCO)S(=O)(=O)c1ccccc1)OCCO3	1.7%	98.8%	-5.0	-14.5%	-1.2%	-0.2
CN(C)/C=C(\C=O)c1ccc(Cl)cc1Cl	0.6%	-15.6%	-8.2	10.6%	1.7%	9.9
COc1ccc(-c2nsc(SCC(=O)Nc3cc(C)on3)n2)cc1	1.0%	5.86µM*	6.8	?	22.9%	6.8
CCC(C)NC(=O)CSc1nc2ccsc2c(=O)n1-c1ccc(OC)cc1 (stereo not drawn)	6.0%	-20.0%	-16.6	11.7µM*	-0.2%	0.5
COc1ccc(OCc2cnc(Cl)s2)cc1	0.7%	55.5%	60.0*	6.6%	13.2%	29.3*
CCn1c(=N)n(CC(=O)C(C)(C)C)c2ccccc21	16.3%	nt	-14.3	9.28µM*	0.0%	-0.5
CN1CCc2c(sc(/N=C/c3cc(Cl)ccc3O)c2C#N)C1	0.7%	-11.4%	101.1*	-11.7%	6.8%	51.7*
Nc1cc(C(=O)OCC(=O)N2CCCC2)ccc1Cl	-0.2%	66.7%	50.0*	nt	10.7%	30.5*
CC1=C(C(=O)OCc2ccccc2)C(c2ccccc2OS(=O)(=O)c2ccc(C)cc2)NC(=O)N1CCCC(=O)O (stereo not drawn)	nt	nt	nt	nt	-7.0%	nt
Cn1ccc2ccc(C3=CC(=O)C[C@H](c4ccc(F)cc4)C3)cc21	-0.7%	?	nt	?	-16.5%	nt
CCCCCCCCN1CC(Cc2cc3ccccc3c3ccccc23)N(c2ccccc2)c2ccccc2C1=O (stereo not drawn)	nt	nt	nt	nt	-7.1%	nt
COC(=O)c1ccc(S(=O)(=O)NCCSc2nnc3c4ccccc4n(C)c3n2)cc1	-4.6%	?	-16.8	-2.2%	-4.3%	0.2
COc1ccc(C2NCCc3c2[nH]c2ccccc32)cc1CN1CCc2cc(OC)c(OC)cc2C1C (stereo not drawn)	-1.4%	1.65µM*	-13.8	?	-7.4%	-1.9
Cc1ccc(CN2C(=O)C3CCCN3c3ccc(S(=O)(=O)N4CCOCC4)cc32)cc1 (stereo not drawn)	1.7%	4.65µM*	-8.2	1.65µM*	nt	15.1
Cc1cc(/C([O-])=C(/C(=S)Nc2ccccc2)[n+]2ccccc2)c(C)n1-c1ccccc1	-5.6%	nt	43.7	?	7.7%	29.5*
COc1cc(OC)c2c(-c3ccccc3)cc(=O)oc2c1C(CCN1CCCC(C)C1)c1ccc2c(c1)OCO2 (stereo not drawn)	2.6%	11.7µM*	-5.1	?	2.5%	-2.8
O=C(Cc1ccccc1[N+](=O)[O-])NCCc1ccc(F)cc1	8.8%	2.7%	3.0	36.4%	6.7%	1.0
O=C(/C=C\NCC(=O)c1ccccc1)c1ccc2ccccc2c1	-13.4%	2.5%	51.9*	37.0%	7.8%[11.6 µM]	11.7*
CC(C(=O)Nc1cccc(S(=O)(=O)N2CCOCC2)c1)N1CCN(c2ccc(F)cc2)CC1 (stereo not drawn)	-3.1%	-15.6%	-16.8	?	-5.2%	-3.9
O=C(NCc1nc2ccccc2[nH]1)c1cccs1	7.2%	37.0%	14.0	24.8%	0.0%	23.1*
CN(C)S(=O)(=O)Oc1ccc(Cl)cc1C(=O)Nc1ccc(F)cc1F	-0.9%	?	12.1	?	6.7%	11.6
O=C(Nc1nc2ccc(Cl)cc2s1)c1ccc(Br)o1	0.0%	103.0%	86.9*	127.6%	-11.4%	34.0*
SMILES	SARS PLP yeast	Pf growth 48h	Shiga inhibitor	Pf growth 96h	AMA1 RON2 block	Cycloheximide cs
COc1ccc(C(CCN2CCCC(C)C2)c2c(O)cc(OC)cc2OC)cc1 (stereo not drawn)	nt	nt	-6.7	nt	nt	-7.4
COc1cc(NC(=O)CCc2nnc3ccc(N4CCOCC4)nn23)cc(OC)c1OC	2.7%	?	-3.3	7.2%	-7.8%	-1.9
O=C(CC1C(=O)NCCN1CC1CCCCC1)NCc1ccc(F)cc1F (stereo not drawn)	0.7%	65.6%	41.1*	?	-5.4%	20.0*
C=CC(=O)NC(NC(=O)C=C)c1ccccc1F	-0.1%	?	12.1	9.28µM*	-15.0%	-1.1
Cc1ccc(SCc2ccc(C(=O)N3CCCCC3)cc2)cc1	-1.9%	46.5%	59.1*	i	-1.9%	28.5*
CCC(C)c1ccc(NC(=O)c2c([N+](=O)[O-])cnn2CC)cc1 (stereo not drawn)	-16.1%	-47.4%	44.1	5.22µM*	-5.5%	19.5*
O=C(OCC#CCSc1nc2ccccc2o1)c1ccco1	-7.2%	40.0%	30.8*	8.7%	0.6%	13.3*
Cc1cccc(NC(=O)CSCc2nc3c(nnn3Cc3ccc(F)cc3)c(=O)[nH]2)c1C	-0.9%	4.9%	8.9	-28.9%	10.3%	-0.9
CN(c1ccccc1)S(=O)(=O)c1cccc(NC(=O)c2ccncc2)c1	1.2%	-11.3%	-2.5	?	-6.9%	-2.0
CN(CC(=O)NCCc1ccccc1)S(=O)(=O)c1cccs1	2.8%	30.9%	21.6	4.9%	-6.6%	14.7
Cc1nn(Cc2c(F)c(F)c(F)c(F)c2F)c(C)c1NC(=O)c1cccc(COc2ccc(Cl)cc2)c1	3.7%	133.4%	135.8*	260.5%	-2.9%	83.3*
Cc1cc(OI)c(C(C)C)cc1-c1cc(C(C)C)c(OI)cc1C	nt	?	-5.2	6.75µM*	nt	-3.3
Cc1cc(/C=C2/C(=N)N3C(=NC2=O)SN=C3S(C)(=O)=O)c(C)n1-c1ccc(F)cc1	1.7%	?	35.8	-17.9%	-1.4%	17.1
CN(C)c1ccc2c(c1)Sc1cc(N(C)C)ccc1N2C(=O)c1ccccc1	-0.6%	3.7µM*	14.7	1.65µM*	?	6.8
CC1(C)COC(/C=C/c2cccc([N+](=O)[O-])c2)=N1	-5.7%	?	65.0*	-31.1%	10.9%	34.4*
N/C(=N\OC(=O)c1ccccc1)c1ccncc1	-1.8%	75.0%	87.2*	?	-5.5%	45.7*
CC(NC(=O)C(=O)NCCC1=CCCCC1)c1ccccc1 (stereo not drawn)	17.0%	16.1%	-8.9	?	-10.1%[2.32 µM]	1.6
CC(=O)c1cccc(NC(=O)CSc2nc3ccccc3c(=O)n2CCCN2CCOCC2)c1	0.4%	nt	nt	nt	-0.2%	nt
CC(C)CCNC(=O)c1ccc(Cl)c(NC(=O)c2ccccc2F)c1	-3.5%	?	-1.2	-2.2%	nt	-0.9
C=CCN1C(=O)/C(=C\c2ccc(Oc3nc(N4CCOCC4)nc(N4CCOCC4)n3)c(OC)c2)SC1=S	1.9%	?	12.3	229.7%	15.2%	5.0
CC(OC(=O)c1cc(=O)[nH]c2ccccc12)C(=O)c1ccccc1 (stereo not drawn)	5.8%	7.2%	-8.0	-26.4%	-1.1%	-2.7
COc1cccc(OC)c1C(=O)Nc1nnc(-c2ccc(F)cc2)s1	4.2%	0.0%	29.7*	?	-1.5%	10.4*
